# Source: the antibiotic and cytotoxicity screens of Wong et al. (2023)
# Hit rate of the full screen: of about 39,000 compounds, about 3,300 (8.5%) were called active. This excerpt belongs to a sample that is enriched for actives.
# Test system: HepG2
# Assay: cytotoxicity call (relative viability < 0.9)
# Conditions: 10 µM
row,Structure (SMILES),cytotoxicity call
1,CC(=O)N(C)C[C@@H]1Oc2cc(C#CCN(C)C)ccc2S(=O)(=O)N([C@H](C)CO)C[C@H]1C,inactive
2,Cc1csc2sc(COC(=O)Nc3ccccc3)c(C)c12,inactive
3,COCCOC(=O)N1C(=O)[C@@]2(c3cc(C#Cc4ccc(OC)cc4)ccc31)[C@H](c1ccc(OCCO)cc1)N1[C@H](c3ccccc3)[C@H](c3ccccc3)OC(=O)[C@H]1[C@@H]2C(=O)NC[C@H](O)c1ccccc1,inactive
4,C[C@@H]1CCCCO[C@H](CN(C)Cc2ccc(C(=O)O)cc2)[C@@H](C)CN([C@@H](C)CO)C(=O)c2cc(NC(=O)NC3CCCCC3)ccc2O1,inactive
5,FC(F)Oc1cccc2cccnc12,inactive
6,CN(C)CC(=O)N1CC(=O)N2[C@@H](CO)[C@@H](c3ccc(C#Cc4cccnc4)cc3)[C@@H]2C1,inactive
7,C=CCOC(=O)[C@H]1[C@@H]2C(=O)O[C@@H](c3ccccc3)[C@@H](c3ccccc3)N2[C@@H](c2ccc(OCCOC(=O)[C@H]3C[C@H]4C(=O)N5CCC[C@H]5C(=O)N4[C@H]3c3ccc(O)cc3)cc2)[C@]12C(=O)Nc1ccc(I)cc12,inactive
8,Cc1ccc(S(=O)(=O)NCC[C@H]2CC[C@@H](NS(=O)(=O)c3ccccc3Cl)[C@@H](CO)O2)cc1,inactive
9,COc1ccc(NC(=O)Nc2ccc3c(c2)C(=O)N([C@H](C)CO)C[C@@H](C)[C@H](CN(C)Cc2ccccc2)OCCCC[C@@H](C)O3)cc1,active
10,Cc1noc(C)c1S(=O)(=O)Nc1ccc2c(c1)C(=O)N([C@@H](C)CO)C[C@@H](C)[C@@H](CN(C)C(=O)Nc1ccc(C(F)(F)F)cc1)OCCCC[C@@H](C)O2,inactive
11,CN(C)C(CCOc1cccc2ccccc12)c1ccccc1.Cl (centres undefined),active
12,CO[C@@H](CN(C)S(=O)(=O)c1cccc(Cl)c1)[C@H](C)CN([C@@H](C)CO)S(=O)(=O)c1ccc(Cl)cc1,inactive
13,Cc1ccc(S(=O)(=O)Nc2ccc3c(c2)C(=O)N([C@H](C)CO)C[C@@H](C)[C@@H](CN(C)Cc2ccc(-c4ccccc4)cc2)O3)cc1,active
14,C[C@H](CO)N1C[C@H](C)[C@H](CN(C)Cc2ccc(Oc3ccccc3)cc2)Oc2ccc(NS(=O)(=O)c3ccccc3)cc2C1=O,inactive
15,Cc1noc(C)c1NC(=O)N(C)C[C@H]1Oc2ccc(NC(=O)NC(C)C)cc2C(=O)N([C@H](C)CO)C[C@H]1C,inactive
16,CC(C)NC(=O)c1cccc2cccc(Sc3ccccc3)c12,inactive
17,C[C@H](CO)N1C[C@H](C)[C@H](CN(C)S(=O)(=O)c2cn(C)cn2)OCc2ccccc2-c2ccccc2C1=O,inactive

row,Structure (SMILES),cytotoxicity call
1,CC(C)Oc1cccc(CC(=O)N2CCC[C@](CC[N+]34CCC(c5ccccc5)(CC3)CC4)(c3ccc(Cl)c(Cl)c3)C2)c1,inactive
2,C[C@H]1CN([C@@H](C)CO)C(=O)c2cccc(NC(=O)C3CCCCC3)c2O[C@@H]1CN(C)Cc1ccc(C(=O)Nc2ccccc2N)cc1,inactive
3,CCS(=O)(=O)N1C[C@]2(C1)CN([C@H](CO)c1c2c2ccc(cc2n1C)OC)C(=O)Nc1cccc(c1)F,inactive
4,Cc1ccc(S(=O)(=O)Nc2ccc3c(c2)C(=O)N([C@@H](C)CO)C[C@@H](C)[C@H](CN(C)C(=O)Nc2ccc(C(F)(F)F)cc2)OCCCC[C@@H](C)O3)cc1,inactive
5,CC(C)NC(=O)Nc1ccc2c(c1)C(=O)N([C@H](C)CO)C[C@H](C)[C@H](CN(C)S(C)(=O)=O)OCCCC[C@H](C)O2,inactive
6,Cc1noc(C)c1NC(=O)N(C)C[C@@H]1Oc2ccc(NC(=O)c3ccncc3)cc2CC(=O)N([C@@H](C)CO)C[C@H]1C,inactive
7,C[C@H]1CN([C@@H](C)CO)C(=O)c2cccc(NC(=O)C3CCOCC3)c2O[C@@H]1CN(C)S(=O)(=O)c1ccc(F)cc1,inactive
8,Cl.Cl.O=C1c2c(O)ccc(O)c2C(=O)c2c(NCCNCCO)ccc(NCCNCCO)c21,active
9,COc1cc(C(=O)N2CCN(CCN3C(=O)c4cccc5cccc(c45)C3=O)CC2)cc(OC)c1OC,inactive
10,CCCNC(=O)C[C@H]1CC[C@@H]2[C@H](COc3ccc(NS(=O)(=O)c4ccccc4C)cc3C(=O)N2C)O1,inactive
11,Cc1cc2nc3c(=O)[nH]c(=O)nc-3n(C[C@@H](O)[C@@H](O)[C@@H](O)CO)c2cc1C,inactive
12,Cc1cccc(NC(=O)CN2C(=O)CNC2=O)c1,inactive
13,C[C@@H]1CN([C@@H](C)CO)C(=O)c2cc(NC(=O)Nc3ccc(C(F)(F)F)cc3)ccc2O[C@@H](C)CCCCO[C@H]1CN(C)Cc1ccccc1,active
14,C[C@H]1CCCCO[C@H](CN(C)S(=O)(=O)c2cn(C)cn2)[C@@H](C)CN([C@@H](C)CO)C(=O)c2cc(NC(=O)CCCN(C)C)ccc2O1,inactive
15,COc1ccccc1C#Cc1ccc2c(c1)O[C@@H](CN(C)Cc1ccncc1)[C@@H](C)CN([C@H](C)CO)S2(=O)=O,inactive
16,COCc1cn(CC[C@H]2CC[C@@H](NC(=O)CCN3CCCCC3)[C@@H](CO)O2)nn1,inactive
17,Cc1cc2nc3c(=O)[nH]c(=O)nc-3n(C[C@H](O)[C@H](O)[C@H](O)COP(=O)(O)O)c2cc1C,inactive
